Only some compounds are listed: those with a hit (about 7.2% of all), similar ones and a draw of the others.
Luciferase inh – inhibitors of firefly (Photinus pyralis) luciferase | 2.5% of 76,000 active | P08659 | AID 1347043 | Potency, µM (series often up to 115 µM), actives largely listed as inhibitors | purified P. pyralis luciferase, luminescence, biochemical; further: nearly all actives have a fitted effect of over 65% in size
Target sequence (P08659 whole entry, looked up): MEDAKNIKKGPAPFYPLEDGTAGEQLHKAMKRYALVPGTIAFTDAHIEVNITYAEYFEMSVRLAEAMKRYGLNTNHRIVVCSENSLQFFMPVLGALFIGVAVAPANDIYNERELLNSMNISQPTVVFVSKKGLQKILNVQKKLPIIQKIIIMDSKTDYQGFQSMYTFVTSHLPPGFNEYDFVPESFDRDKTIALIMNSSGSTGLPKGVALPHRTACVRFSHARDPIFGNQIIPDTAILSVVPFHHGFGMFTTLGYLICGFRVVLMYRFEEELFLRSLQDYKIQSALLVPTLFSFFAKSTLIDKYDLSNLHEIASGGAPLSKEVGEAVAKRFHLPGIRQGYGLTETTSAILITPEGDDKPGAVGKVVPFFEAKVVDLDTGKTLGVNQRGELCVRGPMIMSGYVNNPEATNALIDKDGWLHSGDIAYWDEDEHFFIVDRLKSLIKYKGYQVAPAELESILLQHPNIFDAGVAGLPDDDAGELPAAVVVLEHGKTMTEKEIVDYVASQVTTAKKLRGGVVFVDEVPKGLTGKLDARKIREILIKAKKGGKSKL
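Luminescence read by CCD imager after adding enzyme (10nM final) to wells holding compound, titrated in qHTS. Substrates 10uM each D-luciferin and ATP; buffer 50mM Tris acetate pH 7.5, 10mM Mg acetate, Tween-20, BSA.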
SNCA expr inhib – reduces expression of the alpha-synuclein gene. HEK-293 SNCA-luciferase knock-in, luminescence, 24 h. Potency, µM (highest dose often 57.2 µM), usual class: inhibitors. 0.17% of 140,000 active. AID 1671194; further: nearly all actives have a fitted effect of over 45% in size
HEK293 tox – cytotoxic compounds in HEK 293 cells. Potency, µM (titrated, usually from 115 µM), usual class: inhibitors. HEK 293 viability, ATP luminescence (CellTiter-Glo), 48-72 h. 6.6% of 94,000 active; further: nearly all actives have a fitted effect of over 60% in size
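Cytotoxicity was scored by loss of ATP-coupled luminescence (CellTiter-Glo) in HEK 293 cells. Compound treatment ran 48 or 72 hr at 37 degree Celsius, 5% CO2, 95% humidity.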
NPR1 antag – antagonists of human natriuretic peptide receptor Npr1; P16066; HEK293 hNpr1 GloSensor cGMP, ANP-stimulated luminescence; Potency, µM (top dose mostly 46.3 µM), usual class: inhibitors; 1.6% of 76,000 active; calls by dose curve; further: nearly all actives have a fitted effect of over 60% in size
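Compound pre-incubated 30 min at room temperature on GloSensor-loaded HEK293 cells stably carrying hNpr1 and the pGS-40F cGMP biosensor. Stimulation uses hNppA at 0.1 nM final; luminescence is taken at baseline and 20 min post-agonist.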
NIH3T3 tox – cytotoxic compounds in NIH 3T3 cells; Potency, µM (titrated, usually from 96.7 µM), usual class: inhibitors; AID 1345082; 4.3% of 94,000 active; NIH 3T3 viability, CellTiter-Glo ATP luminescence, 48-72 h; further: nearly all actives have a fitted effect of over 55% in size
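Cells were seeded at 400 per well, treated with pin-transferred compound, and kept 48 or 72 hr at 37 °C before CellTiter-Glo addition and luminescence imaging of cellular ATP.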
HEK293 viab – cell viability loss counter-screen | HEK-293-SNCA-luc viability, GF-AFC fluorescence, 24 h | Potency, µM (series often up to 57.1 µM), actives largely listed as cytotoxic | 0.12% of 150,000 active | AID 1671193; further: nearly all actives have a fitted effect of over 30% in size
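HEK-293-SNCA-luc cells (1500/well) plated 24 h, then exposed 24 h to a dilution series; GF-AFC added 30 min at 37C, fluorescence 405/540 nm; normalised to medium-only and DMSO wells, Hill fit.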
A number is an active result; – = inactive; ? = inconclusive; · = no result given; [ ] = dose if it differs, or a comment. Unless noted, the call rests on the fitted dose curve; in most records, active means well fitted curve in the direction sought with a large enough effect; inconclusive means small, poorly fitted or top-dose-only effect, or another doubt; inactive means no such curve, though single readings can be large; an effect the other way counts as inactive or inconclusive.

SMILES	Luciferase inh	SNCA expr inhib	HEK293 tox	NPR1 antag	NIH3T3 tox	HEK293 viab
COc1ccccc1CCNC(=O)C1CC(c2ccc(F)c(C)c2)CN(C(=O)C2CC2)C1 (stereo unspecified)	–	–	35.5µM	–	39.8µM	–
CS(=O)(=O)c1ccc(CN2C[C@H](O)C[C@H]2c2nc(-c3ccc(F)cc3)no2)cc1	45µM	–	–	–	–	–
Cc1ccc(O)c(CN2CC[C@@H](c3ccc4ccccc4c3)[C@H](O)C2)n1	–	–	45µM	?	?	–
O=C1NCc2ccccc2CC12CCCN(Cc1ccsc1)C2 (stereo unspecified)	·	–	–	·	–	–
O=C(c1cnn2ccccc12)N1CCC(Cc2cccc(CO)c2)C1 (stereo unspecified)	?	?	?	7.08µM	?	–
Cc1ccc(C(CC(=O)N2CCC(C)CC2)c2cn(C)c3ccccc23)cc1 (stereo unspecified)	–	–	–	–	–	?
O=C(c1ccccc1)N1Cc2[nH]cnc2C[C@H]1c1nc(-c2ccc(Cl)cc2)no1	–	?	?	–	?	–
Cc1noc(C)c1CC(=O)NC1CCCc2c1[nH]c1c(Cl)cccc21 (stereo unspecified)	–	–	?	–	20µM	–
O=C(c1ccc(Cl)cc1)N1CC2(CCCN(Cc3ccccn3)C2)Cc2ccccc21 (stereo unspecified)	·	?	31.6µM	·	?	–
CC(=O)OC1CCC2(C)C(CCC3(C)C2CC=C2C4C(C)C(C)CCC4(C)CCC23C)C1(C)C(=O)O (stereo unspecified)	·	·	·	·	·	–
COc1ccc(NC(=O)CSc2nc3ccccc3n2Cc2cccc(OC)c2)cc1	·	–	·	·	·	–
Clc1ccc2nc(N3CCC(NC4CCSC4)CC3)sc2c1 (stereo unspecified)	35µM	–	?	11µM	–	–
O=C(c1ccc(F)c(Cl)c1)N1CCN(c2cc(-c3ccccc3)[nH]n2)CC1	–	–	?	–	?	–
CC(=O)N1CCCC2(CC(c3ccccn3)=NO2)C1 (stereo unspecified)	·	–	–	·	–	–
CC1(C(=O)N2CCN(c3ccccn3)CC2)CCc2cnc(NCc3ccccc3)nc21 (stereo unspecified)	–	?	100µM	–	?	–
Cc1ccc(-c2cccc(CN3CCCC3C(=O)NCc3cccc(C(F)(F)F)c3)c2)cc1Cl (stereo unspecified)	·	·	39.8µM	·	39.8µM	·
O=C1CCCCC(C(=O)N2CC=C(c3ccccc3)CC2)N1 (stereo unspecified)	–	–	–	–	–	–
C#CCNC(=O)c1onc(-c2ccc(Cl)cc2)c1[C@H](C)O	–	–	?	–	?	–
COC(=O)NC1CCN(c2nccc(Nc3ccccc3F)n2)CC1	·	–	?	·	?	–[12.5 µM]
c1ccc(-n2ncc3c(NC4CCCC4)ncnc32)cc1	·	–	·	·	·	–
COc1ccc(-c2cc3c(=O)n(CCNC(=O)c4cccc(OC)c4OC)ccn3n2)cc1	6.3µM	–	35µM	–	?	–
O=C(Nc1cccnc1)[C@H]1CN(Cc2ccccc2)C[C@H]1C(=O)O	–	–	–	–	–	–
COc1ccc(C(=O)Nc2nc3c(s2)C[C@@H]2[C@](C)(CO)[C@H](O)CC[C@@]2(C)[C@@H]3CC(=O)N(C)Cc2ccccc2)cc1	–	?	?	–	?	?
Cc1nn(C)c(C)c1S(=O)(=O)N1CCCC1c1noc(COc2ccc(F)cc2)n1 (stereo unspecified)	–	–	?	–	–	–
NC(=O)c1cccc(CN2CCC3(Cc4ccccc4N(C(=O)c4ccc(Cl)cc4)C3)C2)c1 (stereo unspecified)	·	–	35.5µM	·	?	?
SMILES	Luciferase inh	SNCA expr inhib	HEK293 tox	NPR1 antag	NIH3T3 tox	HEK293 viab
O=C(COc1ccccc1)Nc1ccc2c(c1)CN(CCc1ccc(F)cc1)C(=O)CO2	?	–	?	16µM	?	–
CNC(=O)c1cc(C2CC2)nc2onc(C3CCCN3C(=O)c3cccnc3)c12 (stereo unspecified)	·	·	–	·	–	·
O=[S+]([O-])(NC1CCN(Cc2ccc(-c3ccsc3)cc2)C1)c1ccccc1 (stereo unspecified)	·	–	?	·	?	–
CCOC(=O)C(Cc1cccc(N2CCN(C(=O)c3c(Cl)cccc3Cl)CC2)c1F)OC (stereo unspecified)	·	·	79µM	·	?	·
COc1ccc(-c2cc(N3CCCC(NC(=O)c4ccccc4)C3)n[nH]2)cc1 (stereo unspecified)	22.4µM	–	?	–	?	?
COCCC(=O)NCC(=O)N1CCCCCNC(=O)CC1c1ccccc1 (stereo unspecified)	–	–	–	–	–	–
FC(F)(F)Oc1ccc(Nc2cnc3ccc(N4CCOCC4)nn23)cc1	–	–	50µM	–	?	–
COc1ccc(C(CC(=O)NCc2ccccc2)c2c[nH]c3ccccc23)cc1OC (stereo unspecified)	–	–	–	–	–	–
COCCN1Cc2[nH]nc(-c3cccc(OC)c3)c2CC1=O	–	–	?	–	100µM	–
CCOCCNC(=O)C1CCCN1Cc1ccc(-c2cc(C)cc(C)c2)cc1 (stereo unspecified)	·	–	35.5µM	·	?	–
COc1ccc(C2=NOC3(CCN(Cc4cccc5ccccc45)C3)C2)cc1 (stereo unspecified)	–	–	?	?	–	–
Cn1ncc2c(C(=O)NCc3ccccc3F)cc(-c3ccc(C(F)(F)F)cc3)nc21	·	·	?	·	–	·
Cc1nn(-c2ccccc2)c2c1C(C)N(C1CCN(C(=O)c3ccccc3)CC1)C2=O (stereo unspecified)	·	·	35µM	·	?	·
COc1ccc(-c2noc([C@@H]3Cc4nc[nH]c4CN3C(=O)Nc3ccccc3)n2)cc1	31.6µM	–	?	?	?	?
Cc1ccc(-n2cc(CN3CCCCC3C(N)=O)c(-c3cccc(C)c3)n2)cc1 (stereo unspecified)	?	–	50µM	–	79µM	–
COCCn1cnc2ccc(-c3cccc(C)c3)nc2c1=O	?	–	–	–	?	–
Cc1ccc(NC(=O)C2CCN(C(=O)c3ncn4c3COC(c3ccc(F)cc3)C4)CC2)c(C)c1 (stereo unspecified)	35µM	–	–	–	–	–
COc1ccccc1-c1cnc(Nc2cc(F)cc(N3CCOCC3)c2)c2c1CCO2	–	–	?	–	?	–
O=C(c1ccc2c(c1)OCO2)N1CCCN(c2cc(-c3ccc(Cl)cc3)[nH]n2)CC1	–	–	?	–	?	–
NCc1ccccc1-c1ccc(O)cc1	·	–	–	·	–	–

Screens: PubChem, National Center for Advancing Translational Sciences (NCATS)
